Hits are enriched below; roughly 11% of the tested compounds scored in any of these assays.
AmpC inh detg – blocks E. coli AmpC beta-lactamase in detergent assay | P00811 | AmpC hydrolysis of nitrocefin, absorbance 480 nm, 0.01% Triton | Potency, µM (top dose mostly 114 µM), inactives show top-dose activity change, negative = inhibition, most hits filed as inhibitors | 370,000 compounds, 0.041% hits;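 further: 0% = no-compound wells and -100% = no-enzyme wells; nearly all actives have a fitted effect of over 25% in size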
Target sequence (P00811 whole entry, looked up): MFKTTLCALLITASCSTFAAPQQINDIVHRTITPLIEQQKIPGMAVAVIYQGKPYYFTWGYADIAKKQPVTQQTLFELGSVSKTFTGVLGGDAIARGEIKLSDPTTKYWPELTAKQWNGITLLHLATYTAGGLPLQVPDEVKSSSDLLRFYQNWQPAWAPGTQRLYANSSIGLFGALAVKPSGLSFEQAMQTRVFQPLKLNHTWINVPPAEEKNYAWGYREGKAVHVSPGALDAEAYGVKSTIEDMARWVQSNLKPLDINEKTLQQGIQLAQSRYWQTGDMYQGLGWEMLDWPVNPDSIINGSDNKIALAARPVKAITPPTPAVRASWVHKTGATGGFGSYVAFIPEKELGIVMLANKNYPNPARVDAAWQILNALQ
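20 mM phosphate pH 7.0 + 0.01% (detergent screen) or 0.0001% Triton X-100; 5.3 nM AmpC reagent; cpd preinc 15 min RT; nitrocefin (800 uM stock) to start; A480 q20 s × 4 min; Activity was normalised to no-enzyme and no-compound control wells.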
Pf growth 48h – inhibits P. falciparum growth in the first generation, 48 h; P. falciparum luciferase growth in erythrocytes, 48 h; Potency, µM (highest dose often 28.7 µM), inactives show top-dose activity change, negative = inhibition, usual class: inhibitors; 310,000 compounds, 5.9% hits; AID 504832
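Compounds are pin-transferred into medium, infected erythrocytes (2% hematocrit, 0.1% parasitemia final) are added, and plates sit one parasite generation at 37 C in 5% CO2. Detection reagent is then added and luminescence measured.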
Pf growth 96h – inhibits malaria parasite growth, 96 h; P. falciparum luciferase reporter growth, 96 h; Potency, µM (titrated, usually from 28.7 µM), inactives show at the highest dose activity change, negative = inhibition, usual class: inhibitors; 320,000 compounds, 6.9% hits
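Delayed-death screen, second-generation endpoint: infected erythrocytes, 2% hematocrit, 0.05% parasitemia final; 96 hours at 37 C, 5% CO2; luciferase detection reagent; luminescence decrease equals reduced growth.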
AmpC no deterg – AmpC beta-lactamase inhibition without detergent; AmpC nitrocefin hydrolysis, absorbance 480 nm, 0.0001% Triton; Potency, µM (doses to about 57.1 µM), for the others: at the highest dose activity change, negative = inhibition, hits mostly inhibitors; 330,000 compounds, 0.52% hits;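 further: plate controls were no compound for no effect and no enzyme for full effect; nearly all actives have a fitted effect of over 20% in size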
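AmpC (5.3 nM in the dispensed reagent) in 20 mM phosphate pH 7.0 with 0.01% (detergent screen) or 0.0001% Triton X-100 was preincubated with compounds for 15 min at room temperature. Nitrocefin was then added from an 800 uM solution, and hydrolysis was followed at 480 nm.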
HCV inh – HCV inhibition; 340,000 compounds, 3.4% hits; Huh7.5.1 HCVcc-Cre infection, luciferase reporter, 44 h; Potency, µM (series often up to 41.8 µM), without a hit: at the highest dose activity change, negative = inhibition, actives largely listed as inhibitors
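Cells (1,000/well) were plated 4 h before compound, then infected with HCVcc-Cre virus (~0.5 moi). After 44 h further culture, infection was read as luciferase luminescence following a 15 min substrate incubation at room temperature.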
AMA1 RON2 block – AMA1-RON2 (P. falciparum) interaction inhibition | 360,000 compounds, 0.2% hits | AID 720542 | Potency, µM (series often up to 58.2 µM), without a hit: at the highest dose activity change, negative = inhibition, actives largely listed as inhibitors | AlphaScreen AMA1-biotinylated RON2 peptide binding;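 further: 0% = vehicle wells and -100% = peptide control; nearly all actives have a fitted effect of over 45% in size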
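AMA1 (3D7) with his tag at 25 nM final met compounds first, then biotinylated RON2 peptide at 25 nM; detection used donor plus acceptor beads, 10 µg/mL apiece, read by AlphaScreen after 30 min at room temperature.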
Starred values were filed as active, the others as inactive; u = inconclusive; x = no result given; ! = not active in a repeat; [ ] = remark or other dose. The call rests on the fitted dose curve; in most records, active means well fitted curve in the direction sought with a large enough effect; inconclusive means small, poorly fitted or top-dose-only effect, or another doubt; inactive means no such curve, though single readings can be large; an effect the other way counts as inactive or inconclusive. Unless noted, on the % scale 0 is the no-effect control and ±100 the full control effect; potency means the concentration at half of the fitted maximal effect.

SMILES	AmpC inh detg	Pf growth 48h	Pf growth 96h	AmpC no deterg	HCV inh	AMA1 RON2 block
COc1ccc2cc(CN(CC3CCCO3)C(=S)NCc3ccco3)c(=O)[nH]c2c1 (centres undefined)	5%	9.3µM*	26%	86%	0%	4%
O=C(O)c1ccc(N=Nc2c(O)ccc3ncccc23)cc1	0%	u	57%	-27%	-19%	6.3µM*
Cc1ccc(CC(=O)Nc2c(C(=O)N3CCN(c4ccccc4F)CC3)oc3ccccc23)cc1	31%	x	x	x	x	x
O=C(Nc1ccc(F)cc1)c1ccc(Cn2nc(N3CCN(c4ccccc4)CC3)ccc2=O)o1	6%	x	x	x	x	x
CCc1ccccc1NC(=O)C1COc2ccccc2O1 (centres undefined)	3%	u	2.9µM*	-19%	18%	3%
Clc1cccc(CNc2ncnc3c2nc2n3CCCC2)c1	15%	x	x	x	x	x
c1ccc(C2Nc3ccccc3-c3nc4ccccc4n32)cc1 (centres undefined)	1%	u	x	-59%	-27%	7%
CCc1nc2c(c(=O)c3ccccc3n2C)c(=O)n1-c1ccc(F)cc1	14%	28%	u	-2%	u	14%[2.32 µM]
O=C(COC(=O)c1cc(S(=O)(=O)N2CCCCC2)ccc1N1CCOCC1)c1ccc(Cl)cc1	-16%	12µM*	13µM*	31%	u	4%
O=C(NN=Cc1ccc(O)c(O)c1)c1ccccc1	x	x	x	x	x	9%
COc1cccc(CNC(=O)c2ccc3nc(N4CCCCC4)sc3c2)c1OC	21%	x	x	x	x	x
COc1cccc(NC(=O)COc2coc(CN3CCN(c4ccccc4)CC3)cc2=O)c1	0%	13%	u	6%	u	10%
CCOC(=O)CC(NC(=O)N1CCC(CN2CCC(C)CC2)CC1)c1ccccc1 (centres undefined)	-2%	x	x	x	x	x
COc1ccc(OC)c(C2=NOC(C(=O)Nc3cccnc3)C2)c1 (centres undefined)	1%	7%	12µM*	-18%	-3%	-2%
CC(C)c1ccc(OCC(=O)Nc2cc(-c3ccccc3)no2)cc1	9%	x	x	x	x	x
Cc1cc(C)cc(NC(=O)C2CCCN(c3nnc(-n4c(C)ccc4C)s3)C2)c1 (centres undefined)	-5%	x	x	x	x	x
Cc1ccc(C2(C)CC(C)(C)N(C(=O)CSc3nnc(C)s3)c3ccccc32)cc1 (centres undefined)	-18%	13µM*	u	36%	u	-4%
N#Cc1ccc(C23CC4(C2)[C@H](CN(P(=O)(c2ccccc2)c2ccccc2)[C@@H]4c2ccccc2)C3c2ccc(Cl)nc2)cc1 (some centres undefined)	3%	4.7µM*	4.1µM*	30%	u	-2%
Cc1cc(C(=O)CSc2nn(-c3ccccc3)c(=S)s2)c(C)n1Cc1ccco1	0%	u	x	28µM*	u	1%
Clc1cccc(Cl)c1Cn1cnc2c(N3CCCCCC3)ncnc21	0%	10µM*	x	-12%	u	2%
CC(C)(C)OC(=O)N1CCC(c2c(C(=O)NCCN3CCOCC3)cnn2-c2ccccc2)CC1	11%	x	x	x	x	x
CCN(CC1CCCN(CCc2cccc(F)c2)C1)C(=O)c1cc(C)oc1C (centres undefined)	3%	u	5.2µM*	96%	u	-8%
c1ccc(N=Nc2ccc3cccccc2-3)cc1	x	x	x	x	-7%	4.5µM*
COc1cccc(-c2c(-c3cc(OC)cc(OC)c3)n(C)c3ccc(-c4cnc(OC)nc4)cc23)c1	-4%	u	u	-11%	u	-11%
COc1cc2c(cc1OC)C(COc1ccc3c(C)cc(=O)oc3c1)N(C(=O)c1cccc(OC)c1OC)CC2 (centres undefined)	5%	x	x	x	x	x
SMILES	AmpC inh detg	Pf growth 48h	Pf growth 96h	AmpC no deterg	HCV inh	AMA1 RON2 block
Cc1ccccc1CN1C(=O)c2ccccc2Sc2ccc(C(=O)NC3CCCC3)cc21	16%	x	x	x	x	x
Fc1cc(Cl)ccc1NC1=NCCCCC1	2%	19%	14%	-22%	-2%	5%
CCc1ccccc1NC(=O)C(=O)NCCCN1CCOCC1	-7%	x	x	x	x	x
Cc1nc(-c2ccc(NC(=O)c3ccccc3)cc2)cs1	0%	-26%	-6%	23%	11µM*	0%
COc1ccc(/C=N/Nc2nc(Nc3ccccc3)nc(N3CCCC3)n2)cc1	2%	u	0%	-35%	10µM*	37%
CCN(CC)S(=O)(=O)c1ccc(N2CCOCC2)c(NC(=O)C2CCCC2)c1	-5%	u	12µM*	40%	u	-6%
Cc1ccc(C)c(N2CCN(c3nc4ccccc4n4c(C)nnc34)CC2)c1	21%	x	x	x	x	x
COc1ccc(CC(=O)NCc2nc3cccnc3n2Cc2ccc(F)cc2)cc1OC	6%	x	x	x	x	x
Cc1ccc(CN2CCC(C(=O)Nc3cccc(-c4cccc(F)c4)c3)CC2)o1	0%	28%	4.7µM*	19%	u	-1%
COc1ccc2c3c(c(=O)oc2c1)C1O[C@](c2ccsc2)(Cc2ccccc21)O3	u	u	u	-43%[11.4 µM]	x	x
COc1ccc(Cc2nnc(Nc3ccc(C)cc3)o2)cc1OC	-1%	2.9µM*	u	18%	u	-9%
Clc1ccc(/C=N/Nc2nc(Cl)nc3ccccc23)cc1	9%	u	u	18µM*	-15%	55%
S=c1[nH]c(-c2ccccc2)cn1/N=C/c1cccc2ccccc12	-1%	u	u	2.5µM*	0%	47%
CCC(C)C(NC(=O)CCC(=O)OCC(=O)[C@@]1(O)CCC2[C@@H]3CCC4=CC(=O)C=C[C@]4(C)C3[C@@H](O)C[C@@]21C)C(=O)O (some centres undefined)	1%	3.7µM*	u	-11%	14%	3%
COc1ccc(S(=O)(=O)N2CCOCC2)cc1NC(=O)COC(=O)C1COc2ccccc2O1 (centres undefined)	-9%	17%	40%	57%	10%	-7%
O=C(O)COc1ccccc1C1Nc2ccccc2-c2nnc(SCc3ccc(Cl)cc3)nc2O1 (centres undefined)	-4%	x	x	x	x	x
CCOc1ccc(NS(=O)(=O)c2cc(C(=O)N3CCCC3)ccc2Cl)cc1	u	u	-6%	21%	u	6%
O=C(CCc1ccccc1)N(Cc1cccnc1)c1nc2ccc(F)cc2s1	-1%	x	x	x	x	x
CCC(COC)Oc1cc(NCc2ccccc2)c2ncn(C(C)C)c2c1 (centres undefined)	6%	4.1µM*	u	132%	11µM*	-22%
